Test results reported in PubChem BioAssay.
Active and inactive are the calls of the source.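 The calls were made as follows, unless noted: active = mean z-score across replicates of 1.96 or higher in either the MELAS or the Rieske mutant cell line; inactive = the rest.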

Tests used:
[1] = viability loss with induced miR-34 in A549 – imaging, A549 dox-inducible miR-34, nuclei and caspase counts, primary screen (AID 1347080;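 active = compounds whose cell count with miR-34 switched on is under 0.7 times the count with it off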); conditions: A549 miR-34 inducible, Hoechst nuclei count, 48 h
[2] = MELAS cybrid and Rieske KO viability enhancers – cell-based, MELAS cybrids, Rieske KO mouse fibroblasts, CellTiter-Glo, primary screen (AID 1508586); conditions: low glucose;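 also: z relative to plate mean and SD of compound and empty wells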
[3] = stronger effect = lower value, cell number ratio, induced over uninduced
[4] = measured here: relative caspase fold change +Dox/-Dox
[5] = measured here: total cells with miR-34 induction, stronger effect = lower value
[6] = measured here: total cells without miR-34 induction
[7] = MELAS cybrid survival, CellTiter-Glo 48 h, stronger effect = higher value
[8] = Rieske KO mouse fibroblast survival, CellTiter-Glo 72 h
Also: test concentration not given here.

Structure (SMILES) | fold change [1, 3] | fold change [1, 4] | cell count [1, 5] | cell count [1, 6] | z-score [2, 7] | z-score [2, 8]
Cc1cc(Cn2cnc3c2CC(C(=O)O)N(C(=O)C(c2ccccc2)c2ccccc2)C3)ccc1N(C)C (stereo not drawn) | 0.92 (inactive) | 0.34 | 8010 | 8710 | 0.9 (inactive) | -1.41
CC(C)c1nc(N(C)S(C)(=O)=O)nc(-c2ccc(F)cc2)c1C=CC(O)CC(O)CC(=O)O (stereo not drawn) | 0.92 (inactive) | 0.647 | 8010 | 8710 | 0.606 (inactive) | -0.0253
Cc1cc(C=C2SC(=S)NC2=O)c(C)n1-c1cccnc1 | 0.889 (inactive) | 0.503 | 7760 | 8720 | -0.359 (inactive) | -0.24
CON=C(C(=O)N[C@@H]1C(=O)N2C(C(=O)O)=C(CSC(=O)c3ccco3)CS[C@H]12)c1csc(N)n1 | 0.943 (inactive) | 1.19 | 9660 | 10200 | -0.295 (inactive) | 0.108
CC(O)[C@H]1C(=O)N2C(C(=O)OCOC(=O)C(C)(C)C)=C(SC3CN(C4=NCCS4)C3)C(C)[C@@H]12 (stereo partly drawn) | 0.943 (inactive) | 0.543 | 8990 | 9530 | -0.198 (inactive) | -0.552
CC(C)CC(NC(=O)CNC(=O)c1cc(Cl)ccc1Cl)B1OC(=O)CC(CC(=O)O)(C(=O)O)O1 (stereo not drawn) | 0.814 (inactive) | 0.899 | 1600 | 1960 | -0.37 (inactive) | -3.79
CCC1OC(=O)C(C)C(OC2C[C@@](C)(OC)C(O)C(C)O2)C(C)C(OC2OC(C)CC(N(C)C)C2O)[C@@](C)(O)CC(C)[C@@H]2NC(COCCOC)OC(C2C)[C@]1(C)O (stereo partly drawn) | 0.923 (inactive) | 0.895 | 8840 | 9580 | -0.208 (inactive) | -0.128
CNC(=O)c1ccccc1Sc1ccc2c(C=Cc3ccccn3)n[nH]c2c1 | 0.918 (inactive) | 0.851 | 2240 | 2440 | 1.15 (inactive) | -0.442
CCOc1ccccc1OC(c1ccccc1)[C@H]1CNCCO1 (stereo partly drawn) | 0.858 (inactive) | 1.73 | 8800 | 10300 | -0.71 (inactive) | -0.166
CCN=C1N[C@@H]2C(O)C(O)C(CO)O[C@@H]2S1 (stereo partly drawn) | 0.935 (inactive) | 0.487 | 8710 | 9320 | -0.533 (inactive) | -0.988
CC1=NN(c2ccc(C(=O)O)cc2)C(=O)C1=Cc1ccc(-c2cc(C)c(C)cc2[N+](=O)[O-])o1 | 0.902 (inactive) | 0.511 | 7310 | 8100 | -0.321 (inactive) | 0.107
CC[C@]1(O)C[C@@H]2CN(CCc3c([nH]c4ccccc34)[C@@](C(=O)OC)(c3cc4c(cc3OC)N(C=O)[C@@H]3[C@@]45CCN4CC=C[C@@](CC)(C(OC(C)=O)[C@]3(O)C(=O)OC)[C@H]45)C2)C1 (stereo partly drawn) | 1.22 (inactive) | 0.801 | 1340 | 1100 | 0.317 (inactive) | -1.38
C=C1C(CO)C(O)CC1n1cnc2c(=O)[nH]c(N)nc21 (stereo not drawn) | 1.01 (inactive) | 0.924 | 7270 | 7170 | -0.366 (inactive) | -0.0519
O=C1O[C@H](C(O)CO)C(O)C1O (stereo partly drawn) | 0.859 (inactive) | 0.731 | 8460 | 9850 | -0.207 (inactive) | -0.154
O=C(Nc1cc(C(F)(F)F)ccc1N1CCCCC1)c1ccncc1 | 0.916 (inactive) | 0.317 | 7440 | 8120 | -0.391 (inactive) | 1.41
O=C(O)C(S)=Cc1c[nH]c2ccc(F)cc12 | 0.952 (inactive) | 0.47 | 7180 | 7550 | -0.325 (inactive) | -0.491
COC1C(O)CC(=O)OC(C)CC=CC=CC(OC2CCC(N(C)C)C(C)O2)C(C)CC(CC=O)C1OC1OC(C)C(OC2C[C@](C)(O)C(O)C(C)O2)C(N(C)C)C1O (stereo partly drawn) | 0.934 (inactive) | 0.625 | 8350 | 8940 | -0.212 (inactive) | -0.158
CCC(C)C(=O)OC1CCC=C2C=CC(C)C(CCC3CC(O)CC(=O)O3)[C@H]21 (stereo partly drawn) | 0.904 (inactive) | 0.982 | 4680 | 5180 | -0.482 (inactive) | -0.195
Cc1[nH]c2ccccc2c1CCNC(=O)c1cccs1 | 0.913 (inactive) | 0.438 | 7830 | 8570 | -0.422 (inactive) | 0.75
NC(=O)NN=Cc1ccc([N+](=O)[O-])o1 | 0.88 (inactive) | 0.871 | 7280 | 8270 | -0.0834 (inactive) | -0.616
CC1(C)OC2C[C@H]3[C@@H]4CCC5=CC(=O)C=C[C@]5(C)[C@]4(F)C(O)C[C@]3(C)[C@@]2(C(=O)CO)O1 (stereo partly drawn) | 0.812 (inactive) | 1.01 | 5100 | 6270 | -0.349 (inactive) | -0.501
CCOC(=O)C(CCc1ccccc1)NC(C)C(=O)N1C(=O)N(C)CC1C(=O)O (stereo not drawn) | 0.891 (inactive) | 1.39 | 7920 | 8880 | 0.163 (inactive) | -0.0366
CC(CCC(=O)O)C1CC[C@H]2[C@@H]3CC[C@@H]4CC(O)CC[C@]4(C)[C@H]3CC[C@]12C (stereo partly drawn) | 0.884 (inactive) | 1.13 | 7640 | 8650 | -0.0806 (inactive) | -0.272
